Rows were chosen to be rich in hits. Some 10% of all compounds tested hit in one or more screens of this group.
JMJD2A Tudor = blocks the human JMJD2A Tudor domain; Potency, µM (series often up to 114 µM), without a hit: top-dose activity change, negative = inhibition, hits mostly inhibitors; AID 504339; O75164; 4.4% of 390,000 active; AlphaScreen JMJD2A-Tudor / H3K4me3 peptide binding; further: potency means the concentration at half of the fitted maximal effect; on the % scale 0 is the no-effect control and ±100 the full control effect; nearly all actives have a fitted effect of over 50% in size
G9a inh = inhibitors of human histone lysine methyltransferase G9a; Q96KQ7; G9a H3K9 monomethylation, AlphaScreen, 2 h; Potency, µM (doses to about 102 µM), inactives show top-dose activity, negative = inhibition, most hits filed as inhibitors; 8.8% of 350,000 active; AID 504332; further: potency means the concentration at half of the fitted maximal effect; on the % scale 0 is the no-effect control and ±100 the full control effect; nearly all actives have a fitted effect of over 75% in size
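Step 1: enzyme (final 20 nM) with compound, 15 min RT. Step 2: substrate peptide 500 nM and SAM 20 uM, 2 h RT. Step 3: anti-H3K9me1 antibody and AlphaScreen beads, 10 min, then plate read.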
CtBP-E1A blk = blocks the CtBP interaction with E1A. 0.49% of 340,000 active. activity change, % (concentration not given with the values). AlphaScreen GST-E1A/His-CtBP binding, 1536-well; active compounds read low. AID 651724; in the data active means activity change below about -65%; inconclusive means mostly about -30% to -63%; further: on the % scale 0 is the no-effect control and ±100 the full control effect
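GST-E1A and His-tagged CtBP (125 nM each as 5X stock) were preincubated with pin-transferred compound for 2 h at 37 °C in the dark, then glutathione donor and nickel acceptor beads were added for 1 h before AlphaScreen reading.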
Six1-Eya2 inh = blocks human Six1 binding to Eya2. activity change, % (no concentration beside the values). 0.56% of 360,000 active. AID 651725. Q15475+O00167. AlphaScreen GST-Six1/His-Eya2 binding, biochemical; active compounds read low; in the data active means activity change below about -65%; inconclusive means mostly about -30% to -63%; further: on the % scale 0 is the no-effect control and ±100 the full control effect
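Six1/Eya2 binding was read as AlphaScreen signal after compounds were pinned into GST-Six1 plus His-tagged Eya2 (5X stock 250/500 nM) in pH 8.0 Tris/NaCl/TCEP buffer, beads added, then incubated 1 h, 37 C, dark.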
HP1b chromo inh = blocks HP1-beta chromodomain binding to methylated histone tails. 0.56% of 390,000 active. P83916. AlphaScreen HP1-beta / biotin-H3K9me3 peptide binding. Potency, µM (doses to about 114 µM), without a hit: top-dose activity change, negative = inhibition, hits mostly inhibitors. AID 540317; further: potency means the concentration at half of the fitted maximal effect; nearly all actives have a fitted effect of over 70% in size
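Compound inhibition of the preformed complex between 50 nM HP1-beta and 50 nM biotinylated H3K9me3 peptide was read by AlphaScreen. Buffer was PBS pH 7.4 with 0.01% Tween-20. Incubations ran 30 min at room temperature, with 10 ug/mL donor/acceptor beads.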
BAZ2B inh = blocks human BAZ2B | 4.4% of 360,000 active | AlphaScreen BAZ2B-H3K14Ac peptide displacement | Potency, µM (highest dose often 114 µM), inactives show at the top dose activity change, negative = inhibition, most hits filed as inhibitors; further: potency means the concentration at half of the fitted maximal effect; on the % scale 0 is the no-effect control and ±100 the full control effect; nearly all actives have a fitted effect of over 60% in size
Target sequence (Q9UIF8 whole entry, looked up): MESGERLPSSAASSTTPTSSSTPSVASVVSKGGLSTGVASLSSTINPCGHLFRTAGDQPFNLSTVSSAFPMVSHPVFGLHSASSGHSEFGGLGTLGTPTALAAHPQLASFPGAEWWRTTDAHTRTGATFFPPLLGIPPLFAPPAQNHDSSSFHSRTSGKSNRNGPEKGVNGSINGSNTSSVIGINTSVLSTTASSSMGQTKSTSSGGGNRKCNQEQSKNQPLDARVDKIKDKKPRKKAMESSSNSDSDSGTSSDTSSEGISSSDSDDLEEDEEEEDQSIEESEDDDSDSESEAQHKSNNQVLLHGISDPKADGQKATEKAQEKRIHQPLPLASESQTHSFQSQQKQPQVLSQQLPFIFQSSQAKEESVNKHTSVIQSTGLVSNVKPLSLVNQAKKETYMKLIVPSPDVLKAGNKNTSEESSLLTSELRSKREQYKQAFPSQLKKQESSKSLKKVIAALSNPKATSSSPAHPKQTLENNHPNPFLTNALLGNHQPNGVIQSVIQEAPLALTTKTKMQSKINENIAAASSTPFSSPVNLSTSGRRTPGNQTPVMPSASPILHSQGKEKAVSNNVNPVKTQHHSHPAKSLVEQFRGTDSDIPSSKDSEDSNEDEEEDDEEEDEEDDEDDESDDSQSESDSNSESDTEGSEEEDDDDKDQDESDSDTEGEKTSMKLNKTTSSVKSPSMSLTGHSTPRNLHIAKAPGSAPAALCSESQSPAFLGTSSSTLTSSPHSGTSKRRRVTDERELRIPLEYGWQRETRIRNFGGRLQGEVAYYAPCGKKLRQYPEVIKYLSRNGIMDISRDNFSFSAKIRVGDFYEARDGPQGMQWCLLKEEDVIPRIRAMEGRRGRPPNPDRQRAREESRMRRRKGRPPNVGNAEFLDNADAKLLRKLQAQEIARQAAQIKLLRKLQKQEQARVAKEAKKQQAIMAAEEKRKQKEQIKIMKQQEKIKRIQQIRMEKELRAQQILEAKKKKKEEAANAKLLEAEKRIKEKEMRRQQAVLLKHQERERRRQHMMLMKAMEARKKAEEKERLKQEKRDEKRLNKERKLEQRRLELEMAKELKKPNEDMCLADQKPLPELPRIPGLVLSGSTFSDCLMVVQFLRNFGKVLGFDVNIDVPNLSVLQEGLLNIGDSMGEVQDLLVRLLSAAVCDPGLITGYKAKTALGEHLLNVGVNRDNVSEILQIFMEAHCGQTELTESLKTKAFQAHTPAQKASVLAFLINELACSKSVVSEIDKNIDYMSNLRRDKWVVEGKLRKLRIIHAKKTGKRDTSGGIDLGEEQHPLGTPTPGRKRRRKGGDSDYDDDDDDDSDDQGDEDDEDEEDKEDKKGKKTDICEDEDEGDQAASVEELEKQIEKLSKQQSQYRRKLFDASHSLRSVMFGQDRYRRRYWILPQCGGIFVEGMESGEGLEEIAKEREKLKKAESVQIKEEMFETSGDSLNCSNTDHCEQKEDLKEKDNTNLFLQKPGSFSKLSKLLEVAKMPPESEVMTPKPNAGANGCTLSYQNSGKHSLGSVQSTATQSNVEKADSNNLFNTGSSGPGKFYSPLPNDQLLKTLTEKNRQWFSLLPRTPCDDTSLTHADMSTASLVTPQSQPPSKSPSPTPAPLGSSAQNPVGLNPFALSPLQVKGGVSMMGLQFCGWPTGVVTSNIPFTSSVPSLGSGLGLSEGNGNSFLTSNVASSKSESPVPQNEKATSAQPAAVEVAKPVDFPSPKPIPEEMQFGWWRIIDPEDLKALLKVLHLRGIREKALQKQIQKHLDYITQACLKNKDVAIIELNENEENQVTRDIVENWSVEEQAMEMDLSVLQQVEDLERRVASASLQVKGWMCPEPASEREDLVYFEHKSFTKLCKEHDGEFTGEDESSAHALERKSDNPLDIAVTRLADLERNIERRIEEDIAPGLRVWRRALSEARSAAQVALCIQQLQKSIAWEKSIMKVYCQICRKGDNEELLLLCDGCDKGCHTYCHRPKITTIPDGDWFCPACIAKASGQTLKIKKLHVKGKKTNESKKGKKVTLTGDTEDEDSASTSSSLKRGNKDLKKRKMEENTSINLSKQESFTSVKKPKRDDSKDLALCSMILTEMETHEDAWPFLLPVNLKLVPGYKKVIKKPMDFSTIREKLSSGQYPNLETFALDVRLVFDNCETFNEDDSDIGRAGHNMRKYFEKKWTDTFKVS
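In this displacement format the biotinylated H3(5-23) peptide acetylated at Lys14 serves as ligand at 50 nM, with BAZ2B at 50 nM in PBS pH 7.4 containing 0.01% Tween-20. Donor and acceptor beads are 10 ug/mL final.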
Active calls of the source: *; ? = inconclusive; nt = no result shown; [ ] = another dose, or the depositor's remark. Unless noted, the call rests on the fitted dose curve; in most records, active means well fitted inhibition curve with a large enough effect; inconclusive means small, poorly fitted or top-dose-only effect; inactive means no such curve, though single readings can be large or run the other way.

SMILES | JMJD2A Tudor | G9a inh | CtBP-E1A blk | Six1-Eya2 inh | HP1b chromo inh | BAZ2B inh
COC(=O)c1ccc(C2/C(=C(/O)c3ccc4c(c3)CC(C)O4)C(=O)C(=O)N2Cc2cccnc2)cc1 (configuration not stated) | ? | 71µM* | 6 | 5 | 56% | -8%[57.1 µM]
CC(C)C(=O)NC(c1ccc(N(C)C)cc1)c1c(O)ccc2ccccc12 (configuration not stated) | -23% | 2.2µM* | 0 | 9 | 60% | -26%
CSc1n[nH]c(/N=C/c2oc(O)c3ccccc23)n1 | -17% | 20µM* | 18 | 5 | 53% | ?
Cc1ccc2nc(-c3ccc(NC(=O)CNC4CC4)cc3)sc2c1 | ? | 7.1µM* | 8 | -3 | -20% | 45µM*
CN(C(=O)CSc1nc2ccccc2s1)c1c(N)n(Cc2ccccc2)c(=O)[nH]c1=O | -15% | 25µM* | 0 | 7 | 25% | -3%
Fc1cccc(NCc2ccoc2)c1 | -35% | 40µM* | 3 | 2 | 39% | -7%
CCCCNc1c2c3c(cccc3n(C)c1=O)C(=O)c1ccccc1-2 | 40% | 88%[59 µM] | 15 | 37 | 66% | 26%
COc1ccc(C(=O)Nc2nnc(S(=O)(=O)N3CCCc4ccccc43)s2)cc1 | ? | -42%[59 µM] | nt | nt | -1% | ?
CCOC(=O)CCc1c(C)nc(SCCN2CCCC2)c(C#N)c1C | -9%[57.1 µM] | 40µM* | 0 | -2 | 51% | -18%
CCCSCCCNC(=O)c1ccc2c(c1)sc1nc(-c3ccc(OCC)cc3)cn12 | 4% | 15%[59 µM] | nt | nt | 65% | 20%
O=S(=O)(c1ccccc1Cl)N1CCN(c2nc(-c3ccccc3)nc3ccccc23)CC1 | -6% | nt | nt | nt | 23% | nt
CCc1ccccc1N1CSC2=C(C#N)C(c3cc(OC)c(OC)cc3OC)CC(=O)N2C1 (configuration not stated) | 8.9µM* | ? | -27 | -28 | -75% | 50µM*
CCOCCCNCc1ccc(OCCC(C)C)c(OC)c1 | ? | ? | 11 | 15 | -33% | 56µM*
CCc1cccc(NC(=O)Cn2c(=O)n(-c3cccc(Cl)c3)c(=O)c3c2c2cc(C)ccc2n3C)c1 | -4% | 6%[59 µM] | nt | nt | 26% | 3%
COc1cc(/C=C2\C(=O)NN(c3ccccc3)C2=O)cc([N+](=O)[O-])c1O | 89µM* | 16µM* | -2 | -14 | ? | 56µM*
O=C(O)c1ccc(NCCc2ccc(Cl)cc2)c([N+](=O)[O-])c1 | -34% | 79µM* | -1 | -10 | 3% | ?
Oc1c(Br)cc(Br)cc1CNc1ccc(F)cc1 | ? | 45µM* | ? | -18 | -16% | 40µM*
CCN(CCCNC(=O)C1CCC(=O)N1Cc1ccccc1Cl)c1cccc(C)c1 (configuration not stated) | -30% | 45µM* | -8 | -11 | 1% | ?
Cc1ccccc1-c1n[nH]c(=S)n1/N=C/C=C/c1ccco1 | 18µM* | 2.2µM* | 6 | -27 | -11% | 45µM*
COc1ccccc1N1CCN(C(CNS(=O)(=O)c2cccs2)c2cccnc2)CC1 (configuration not stated) | -33% | 50µM* | -12 | -5 | 5% | -6%
CC(=O)N1CCc2cc(S(=O)(=O)N3CCN(S(=O)(=O)c4c(F)cccc4F)CC3)ccc21 | -18% | nt | nt | nt | nt | nt
Cc1ccc(S(=O)(=O)c2ccccc2)cc1S | nt | 3.5µM* | nt | nt | nt | 4%
CCn1c(-c2csc(C(C)C)c2)n[nH]c1=S | 10µM* | 1.6µM* | 3 | 6 | ? | -10%
O=C(Nc1ccccc1F)c1coc(=O)c(Br)c1 | ? | 10%[59 µM] | 20 | ? | 5% | ?
COc1ccc(-c2oc(=O)c3cc(OC)c(OC)cc3c2C#CC2(O)CCCCC2)cc1 | -7% | nt | 4 | 6 | 8% | nt
SMILES | JMJD2A Tudor | G9a inh | CtBP-E1A blk | Six1-Eya2 inh | HP1b chromo inh | BAZ2B inh
CCOC(=O)c1ccc(NC(=O)CCC(=O)N2CCSc3ccccc32)cc1 | -3% | 6%[59 µM] | nt | nt | 29% | -5%
CCCc1cc(-c2n[nH]c(=S)n2C(C)c2ccccc2)cs1 (configuration not stated) | -31% | ? | -5 | -1 | -4% | -36%
CCN(c1cc(C)cc(C)c1)S(=O)(=O)c1nnc(NC(=O)c2cccs2)s1 | -27% | -28%[59 µM] | nt | nt | 4% | -5%
O=C(O)c1ccccc1C(=O)c1ccc(N2CCCC2)c([N+](=O)[O-])c1 | -16%[11.4 µM] | ? | nt | 9 | 27% | -14%
O=S(=O)([O-])CCC[n+]1c(SCCCS(=O)(=O)O)sc2ccc(Cl)cc21 | 79µM* | 25µM* | 1 | 2 | 59% | ?
COc1ccc2c(c1)C(c1ccc(N3CCOCC3)cc1)=NNC(c1cccnc1)=N2 | -36% | -5%[59 µM] | -27 | -17 | -15% | ?
CS(=O)(=O)N1CCN(S(=O)(=O)c2ccccc2[N+](=O)[O-])CC1 | -6%[11.4 µM] | 0% | nt | -2 | -5% | -14%
COc1ccc(-c2n[nH]c(=S)n2-c2ccc3c(c2)OCCO3)cc1 | 3.2µM* | 1.8µM* | nt | -5 | ? | -33%
CC(C)OC(=O)c1nn2c(C(F)(F)F)cc(-c3ccc(Br)o3)nc2c1Br | -22% | 35µM* | -19 | -16 | 10% | -4%
Cc1c(S(=O)(=O)c2ccccn2)c(N)n(Cc2cccc(Cl)c2)c1C | -25% | 28µM* | nt | 0 | 37% | -30%
Cc1ccc(CNC(=O)C2CCCN(S(=O)(=O)c3cccc4nsnc34)C2)cc1 (configuration not stated) | -7% | 11%[59 µM] | nt | nt | 37% | nt
Cn1c(=O)c([N+](=O)[O-])c(NCc2ccccc2)c2ccccc21 | -6% | 50µM* | -13 | -17 | 40% | -1%
Cc1cc(=S)cc(C)n1CCCn1ccnc1 | -20% | 25µM* | -1 | -2 | 18% | nt
CC(Oc1ccc(Br)cc1)C(=O)Nc1nc(-c2ccccn2)cs1 (configuration not stated) | 79µM* | 20µM* | ? | -73* | -16% | 56µM*
O=C(CCC(=O)Nc1ccccc1)N/N=C/c1ccco1 | -11% | 19%[59 µM] | 1 | 1 | 12% | 8%
COc1cccc(NC(=O)Cc2ccccc2)c1 | 6% | -10% | 3 | 10 | 46% | -6%
Cc1noc(NS(=O)(=O)c2ccc(N/C=C\C(=O)c3ccccc3)cc2)c1C | 2%[11.4 µM] | 50µM* | nt | -13 | -17% | -34%
COc1ccc([N+](=O)[O-])cc1NC(=O)CS(=O)(=O)c1ccc(C)cc1 | -15% | 8%[12.7 µM] | -12 | 45 | 36% | -13%
COc1cc2nc(SCC(=O)Nc3cccc(C)c3)n3nc(CCn4c(C)nc5ccccc54)nc3c2cc1OC | -19% | -25%[59 µM] | nt | nt | 23% | nt
COc1ccc(C(=O)O)cc1Nc1nc2ccc(C)cc2n2cnnc12 | -4% | -20%[59 µM] | nt | nt | 18% | 1%
CCc1ccccc1NC(=O)c1cnn2c(C(F)(F)F)cc(-c3ccc(OC)c(OC)c3)nc12 | -18% | -43%[59 µM] | nt | nt | 30% | -10%
CCOc1ccc(NC(=O)N2CCN(C(=O)c3nsc4ccccc34)CC2)cc1 | 5% | -22%[59 µM] | nt | nt | 26%[57 µM] | -3%
